Values without a mark were called inactive. Inconclusive results are not listed. The source made the active and inactive calls. Unless noted, the call rests on the fitted dose curve; in most records, active means well fitted curve in the direction sought with a large enough effect; inconclusive means small, poorly fitted or top-dose-only effect, or another doubt; inactive means no such curve, though single readings can be large; an effect the other way counts as inactive or inconclusive.

Assay [1] concerns the target Lysosomal acid glucosylceramidase (Homo sapiens) (UniProt P04062). In words: Glucocerebrosidase-p2 (AID 348; in the data active means potency below about 10 µM; further: potency means the concentration at half of the fitted maximal effect). The note with it: purified GBA, blue fluorogenic substrate, 40 min. The method in brief: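 Compounds titrated from 0.6 nM upwards against 0.2 nM enzyme in pH 5.9 citric acid/KH2PO4, taurocholate, tween-20; blue fluorogenic substrate 80 uM, 40 min room temperature, stopped and read Ex 365/Em 440 for AC50.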

A short description of assay [2]: AP1 Signaling Pathway (AID 357; active means well fitted curve in either direction with a large enough effect, not every such curve was filed as active;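 further: ME-180 reporter cells stimulated with EGF at its EC50 level; on the % scale 0 is the no-effect control and ±100 the full control effect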). The note with it: ME-180 AP-1-bla reporter, EGF-induced, beta-lactamase ratio, 5 h; at 7.69 µM (top of the series) unless noted. A digest of the protocol:
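AP-1-bla ME-180 cells, Opti-MEM + 0.5% dialyzed FBS, plated overnight 37 °C. Cpd titration + EC50 EGF, 5 h 37 °C. CCF4 2.5 h RT; ex 405, em 460/530 ratio → %activity, AC50.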

The target of assay [3] is Cytochrome P450 1A2 (Homo sapiens) (UniProt P05177). In words: p450-cyp1a2 (AID 410; calls by dose curve; further: potency means the concentration at half of the fitted maximal effect). A digest of the protocol: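 20nM CYP1A2 with 100uM Luciferin-ME (at Km) in 100mM KPO4; compound preincubated 10 min, NADPH regeneration added, 60 min at room temperature. Luciferin quantified by luminescence after detection reagent; normalized to 57 uM furafylline.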
Cytochrome P450 1A2 (Homo sapiens), sequence (P05177 whole entry, looked up): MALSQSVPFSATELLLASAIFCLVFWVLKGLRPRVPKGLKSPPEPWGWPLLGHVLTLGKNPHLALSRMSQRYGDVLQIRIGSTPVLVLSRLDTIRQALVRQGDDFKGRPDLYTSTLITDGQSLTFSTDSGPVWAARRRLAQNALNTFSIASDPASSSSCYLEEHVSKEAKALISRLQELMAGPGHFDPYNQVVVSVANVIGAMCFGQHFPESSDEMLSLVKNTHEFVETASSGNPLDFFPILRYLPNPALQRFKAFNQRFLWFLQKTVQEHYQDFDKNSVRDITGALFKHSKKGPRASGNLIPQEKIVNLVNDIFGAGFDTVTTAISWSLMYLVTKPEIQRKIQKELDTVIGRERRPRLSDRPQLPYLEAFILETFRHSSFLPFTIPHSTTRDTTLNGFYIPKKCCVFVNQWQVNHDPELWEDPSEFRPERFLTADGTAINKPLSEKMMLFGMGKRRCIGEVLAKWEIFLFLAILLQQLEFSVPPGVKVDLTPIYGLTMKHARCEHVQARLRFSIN
A short description of assay [4]: NFAT Signaling Pathway (AID 444; active means well fitted curve in either direction with a large enough effect, not every such curve was filed as active;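 further: carbachol stimulus at about its EC50 of 1 µM final; on the % scale 0 is the no-effect control and ±100 the full control effect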). The note with it: Jurkat NFAT-bla M1, carbachol, beta-lactamase ratio, 5 h; at 7.69 µM (top of the series) unless noted. The method in brief:
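Jurkat cells carrying an NFAT-driven β-lactamase reporter and co-transfected muscarinic M1 receptor were treated with compound plus carbachol (1 uM final, an EC50 level) for 5 h at 37 °C. CCF4 loading followed for 1 h at RT; 460/530 nm ratio gave %activity.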

A short description of assay [5]: Stat Signaling Pathway (AID 446; active means well fitted curve in either direction with a large enough effect, not every such curve was filed as active;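 further: ME-180 cervical cancer cells given 40 pM IL-6 alongside compound; SIE-controlled beta-lactamase reporter measured as 460/530 nm FRET emission ratio; on the % scale 0 is the no-effect control and ±100 the full control effect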). The note with it: ME-180 (cervical carcinoma) SIE beta-lactamase reporter, IL-6 stimulated, 5 h; at 7.69 µM (top of the series) unless noted. A digest of the protocol:
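ME-180 cells carrying a SIE-driven beta-lactamase reporter are stimulated with 40 pM IL-6 for 5 h at 37C in the presence of compound. The 460/530 nm FRET substrate ratio is read after 2.5 h at RT. Data are normalised to 300 pM IL-6 and to 125 nM JAK inhibitor controls.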

Assay [6] concerns the target Glucocorticoid receptor (Homo sapiens) (UniProt P04150). Briefly: GR-GFP Redistribution (AID 450;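 active means compounds whose dose series gives a full or clear partial fitted curve of increased nuclear translocation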; further: potency means the concentration at half of the fitted maximal effect). To be noted: U2OS GR-GFP nuclear translocation, laser cytometry, 2 h.
For assay [7] the target is unchanged. Briefly: GR-EFC Redistribution (AID 451; calls by dose curve; further: potency means the concentration at half of the fitted maximal effect). The note with it: CHO-K1 GR-EFC translocation, beta-gal luminescence, 2 h. The method in brief: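 CHO-K1 cells stably expressing nuclear-localized β-gal enzyme acceptor and GR fused C-terminally to the enzyme donor fragment; ligand-driven nuclear translocation restores β-gal by complementation. Compounds titrated up to 46 uM final, 2 h at 37 °C; luminescence read.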

The target of assay [8] is Mitogen-activated protein kinase 10 (Mus musculus) (UniProt Q61831). In words: JNK3 AlphaScreen Assay (AID 530; active means well fitted curve in either direction with a large enough effect, not every such curve was filed as active;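 further: kinase came from lysate of stimulated human HepG2 cells; signal reports phosphorylation of biotinylated GST-cJun 1-79 at Ser73 with 10 µM ATP; on the % scale 0 is the no-effect control and ±100 the full control effect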). The method in brief: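 Inhibitors reduce antibody binding to phosphorylated biotin-cJun, lowering AlphaScreen luminescence. Lysates from HepG2 cells pre-activated by IL-1beta plus TNF-alpha supplied JNK3; compounds were titrated.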
In assay [9] the target is Cytochrome P450 3A4 (Homo sapiens) (UniProt P08684). In words: qHTS Assay for Activators of Cytochrome P450 3A4 (AID 885). Further: nearly all actives have a fitted effect of over 65% in size. A digest of the protocol: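 Human CYP3A4 (20 nM) with Luciferin-PPXE at 25 uM (its KM) in 200 mM KPO4; 10 min compound preincubation, then NADPH regeneration and 60 min reaction at RT. Luciferin read by luminescence; normalized to 57 uM ketoconazole full inhibition.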

The target in assay [10] is Dual specificity protein kinase CLK4 (Homo sapiens) (UniProt Q9HAZ1). Briefly: qHTS Assay for Inhibitors of CDC-like Kinase 4 (ADP-FP Assay) (AID 1795).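 Further: recombinant human CLK4 phosphorylating RS repeat peptide at 1 µM ATP; on the % scale 0 is the no-effect control and ±100 the full control effect; nearly all actives have a fitted effect of over 60% in size.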 A digest of the protocol: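 Clk4 6.25 nM; RS peptide 100 uM; ATP 1 uM; 25 mM Tris pH 7.5, 10 mM MgCl2; 1 h reaction. ADP detected via antibody/orange tracer FP displacement; TG003 positive control.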
Dual specificity protein kinase CLK4 (Homo sapiens), sequence (Q9HAZ1 whole entry, looked up): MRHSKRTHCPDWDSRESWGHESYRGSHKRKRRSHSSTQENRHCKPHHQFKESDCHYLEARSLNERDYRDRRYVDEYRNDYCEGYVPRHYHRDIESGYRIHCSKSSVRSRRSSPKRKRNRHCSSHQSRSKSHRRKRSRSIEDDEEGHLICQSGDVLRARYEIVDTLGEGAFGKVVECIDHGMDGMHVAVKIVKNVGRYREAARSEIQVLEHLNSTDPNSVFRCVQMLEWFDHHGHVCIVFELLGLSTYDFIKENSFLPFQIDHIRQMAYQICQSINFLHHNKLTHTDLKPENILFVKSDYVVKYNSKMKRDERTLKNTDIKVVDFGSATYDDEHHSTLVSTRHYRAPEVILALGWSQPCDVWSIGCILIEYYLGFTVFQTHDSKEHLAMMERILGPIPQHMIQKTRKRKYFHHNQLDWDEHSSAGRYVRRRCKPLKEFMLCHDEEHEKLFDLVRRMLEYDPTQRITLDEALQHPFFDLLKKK
Assay [11] has as its target Ubiquitin carboxyl-terminal hydrolase 1 (Homo sapiens) (UniProt O94782). In words: Inhibitors of USP1/UAF1: Pilot qHTS (AID 504865).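 Further: rhodamine fluorescence freed from ubiquitin-rhodamine substrate followed over time; top concentration of the series differs between compounds; on the % scale 0 is the no-effect control and ±100 the full control effect; nearly all actives have a fitted effect of over 35% in size.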 The method in brief: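 In 50mM HEPES pH 7.8 containing 0.5mM EDTA, 1mM TCEP, 0.1 mg/ml BSA and 0.01% Tween-20, 1nM USP1/UAF1 is exposed to compound for 15 min, then Ub-Rho (150nM final) is added and fluorescence is read over time.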
Assay [12] in a line: Primary qHTS for small molecule stabilizers of the endoplasmic reticulum resident proteome: Secreted ER Calcium Modulated Protein (SERCaMP) assay (AID 1508630). Further: on the % scale 0 is the no-effect control and ±100 the full control effect. The method in brief:
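GLuc-SERCaMP-expressing SH-SY5Y cells, pretreated 16 h with compound, are challenged with thapsigargin to empty ER calcium stores; after 4 h, coelenterazine is added directly to the medium and luminescence is imaged.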

Assay [13] concerns the target Rap guanine nucleotide exchange factor 3 (Homo sapiens) (UniProt O95398). In words: Confirmatory qHTS for agonist of cAMP-regulated guanine nucleotide exchange factor 3 (EPAC1) (AID 1645881).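 Further: EPAC1 catalysed release of BODIPY-GDP from Rap1B seen as fluorescence loss; 100% = effect of cAMP agonist control; nearly all actives have a fitted effect of over 75% in size.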
The target in assay [14] is Rap guanine nucleotide exchange factor 4 (Homo sapiens) (UniProt Q8WZA2). In words: Confirmatory qHTS for agonist of cAMP-regulated guanine nucleotide exchange factor 4 (EPAC2) (AID 1645884).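 Further: nucleotide exchange releases bodipy-GDP from Rap1 and this lowers its fluorescence; nearly all actives have a fitted effect of over 65% in size.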 Further: potency means the concentration at half of the fitted maximal effect.
Rap guanine nucleotide exchange factor 4 (Homo sapiens), sequence (Q8WZA2 whole entry, looked up): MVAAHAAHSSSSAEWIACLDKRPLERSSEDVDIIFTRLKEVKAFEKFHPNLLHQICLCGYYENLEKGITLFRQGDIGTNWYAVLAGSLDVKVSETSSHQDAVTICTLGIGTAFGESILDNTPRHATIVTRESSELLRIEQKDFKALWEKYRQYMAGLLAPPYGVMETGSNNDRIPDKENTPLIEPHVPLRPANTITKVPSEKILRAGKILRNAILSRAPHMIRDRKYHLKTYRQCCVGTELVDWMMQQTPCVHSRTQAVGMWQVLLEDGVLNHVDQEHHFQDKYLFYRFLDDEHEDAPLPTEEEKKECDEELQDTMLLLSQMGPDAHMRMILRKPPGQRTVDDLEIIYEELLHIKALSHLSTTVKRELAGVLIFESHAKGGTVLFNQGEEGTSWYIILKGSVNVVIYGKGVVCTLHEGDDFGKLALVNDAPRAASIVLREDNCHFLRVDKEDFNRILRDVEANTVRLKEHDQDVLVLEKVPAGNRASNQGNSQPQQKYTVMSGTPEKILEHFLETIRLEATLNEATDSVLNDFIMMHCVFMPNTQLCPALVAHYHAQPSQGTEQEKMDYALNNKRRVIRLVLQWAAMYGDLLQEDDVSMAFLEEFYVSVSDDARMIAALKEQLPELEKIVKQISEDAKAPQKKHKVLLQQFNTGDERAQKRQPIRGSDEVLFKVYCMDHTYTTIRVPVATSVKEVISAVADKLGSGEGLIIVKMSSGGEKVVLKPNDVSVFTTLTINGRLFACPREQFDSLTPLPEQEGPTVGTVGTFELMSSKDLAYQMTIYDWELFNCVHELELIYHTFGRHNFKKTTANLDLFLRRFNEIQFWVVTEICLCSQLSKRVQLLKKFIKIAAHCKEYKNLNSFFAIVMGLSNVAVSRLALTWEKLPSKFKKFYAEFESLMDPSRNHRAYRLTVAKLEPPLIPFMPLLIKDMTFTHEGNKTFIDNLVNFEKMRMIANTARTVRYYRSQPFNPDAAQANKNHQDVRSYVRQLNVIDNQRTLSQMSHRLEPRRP
Assay [15] has the same target. Briefly: Confirmatory qHTS for antagonist of cAMP-regulated guanine nucleotide exchange factor 4 (EPAC2) (AID 1645885). Further: nearly all actives have a fitted effect of over 25% in size. Further: potency means the concentration at half of the fitted maximal effect.
For assay [16], the target named is 3',5'-cyclic-AMP phosphodiesterase 4B (Homo sapiens) (UniProt Q07343). Briefly: qHTS Assay for Inhibitors of PDE-IV (AID 607; active means well fitted activation curve with a large enough effect in the main read-out, with a control signal flat, not every such curve was filed as active; further: % of control where 0% means no effect). A digest of the protocol: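 HEK293 ACTOne cells with CNG channel (1000/well), endogenous PDE4; membrane potential dye, compounds up to 22.9 uM final. Fluorescence Ex 535/Em 590; RO 20-1724 (100 uM final) as reference.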
For assay [17], the target named is Rap guanine nucleotide exchange factor 3 (Homo sapiens) (UniProt O95398). In words: Confirmatory qHTS for antagonist of cAMP-regulated guanine nucleotide exchange factor 3 (EPAC1) (AID 1645880). Further: nearly all actives have a fitted effect of over 55% in size. Further: potency means the concentration at half of the fitted maximal effect.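 On activity, negative = inhibition: plate controls were DMSO only for no effect and full effect of the ATA control for full effect.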 A digest of the protocol: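 Nucleotide exchange uses 100 nM EPAC1, 250 nM RAP1B-BODIPY-GDP and 50 uM GDP, with compounds in a concentration-titration series. After 5 min at room temperature, fluorescence (480 nm ex/540 nm em) is read every 5 min for 30 min. Data are normalized to control ATA and DMSO.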
Rap guanine nucleotide exchange factor 3 (Homo sapiens), sequence (O95398 whole entry, looked up): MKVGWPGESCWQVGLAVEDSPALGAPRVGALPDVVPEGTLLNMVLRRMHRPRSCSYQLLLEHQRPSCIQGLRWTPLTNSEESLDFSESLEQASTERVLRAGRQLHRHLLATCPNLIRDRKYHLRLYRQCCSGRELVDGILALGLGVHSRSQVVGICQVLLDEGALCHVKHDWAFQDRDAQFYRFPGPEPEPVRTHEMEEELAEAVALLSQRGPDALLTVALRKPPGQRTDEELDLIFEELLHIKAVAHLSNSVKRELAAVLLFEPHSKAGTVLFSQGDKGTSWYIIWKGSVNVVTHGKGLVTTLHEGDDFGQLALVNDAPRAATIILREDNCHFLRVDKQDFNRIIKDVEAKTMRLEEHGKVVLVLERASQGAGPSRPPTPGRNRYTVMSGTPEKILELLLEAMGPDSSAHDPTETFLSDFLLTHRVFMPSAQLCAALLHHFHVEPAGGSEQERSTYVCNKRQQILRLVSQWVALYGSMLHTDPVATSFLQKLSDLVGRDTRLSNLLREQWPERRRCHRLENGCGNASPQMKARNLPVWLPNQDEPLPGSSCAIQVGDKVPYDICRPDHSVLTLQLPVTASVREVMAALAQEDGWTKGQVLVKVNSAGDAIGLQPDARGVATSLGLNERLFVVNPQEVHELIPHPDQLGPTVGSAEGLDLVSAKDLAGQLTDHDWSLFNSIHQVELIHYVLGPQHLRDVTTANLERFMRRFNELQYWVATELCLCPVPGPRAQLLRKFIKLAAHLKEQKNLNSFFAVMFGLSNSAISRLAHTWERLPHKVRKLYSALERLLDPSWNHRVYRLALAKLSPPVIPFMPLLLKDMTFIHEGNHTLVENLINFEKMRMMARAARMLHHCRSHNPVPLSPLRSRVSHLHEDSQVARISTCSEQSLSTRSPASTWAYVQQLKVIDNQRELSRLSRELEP

The target of assay [18] is Dual specificity protein kinase CLK4 (Homo sapiens) (UniProt Q9HAZ1). In words: qHTS Assay for Inhibitors of CDC-like Kinase 4 (Kinase-Glo Assay) (AID 1770). Further: on the % scale 0 is the no-effect control and ±100 the full control effect; nearly all actives have a fitted effect of over 65% in size. A digest of the protocol:
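Substrate mix (RS peptide 100 uM, ATP 1 uM) dispensed, compound pinned in, then Clk4 added to 25 nM final. Incubated 4.5 h at RT; Kinase-Glo reagent added, luminescence read after 5 min.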

For assay [19], the target named is Cytochrome P450 3A4 (Homo sapiens) (UniProt P08684). Briefly: qHTS Assay for Inhibitors and Substrates of Cytochrome P450 3A4 (AID 884). Further: nearly all actives have a fitted effect of over 50% in size. Further: potency means the concentration at half of the fitted maximal effect. The method in brief: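 20 nM human CYP3A4 with 25 uM Luciferin-PPXE (at KM) in 200 mM KPO4, preincubated 10 min with compound; NADPH regeneration started a 60 min RT reaction. Luciferin detected by luminescence, normalized to 57 uM ketoconazole as full inhibition.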

Ubiquitin carboxyl-terminal hydrolase 1 (Homo sapiens), sequence (O94782 whole entry, looked up): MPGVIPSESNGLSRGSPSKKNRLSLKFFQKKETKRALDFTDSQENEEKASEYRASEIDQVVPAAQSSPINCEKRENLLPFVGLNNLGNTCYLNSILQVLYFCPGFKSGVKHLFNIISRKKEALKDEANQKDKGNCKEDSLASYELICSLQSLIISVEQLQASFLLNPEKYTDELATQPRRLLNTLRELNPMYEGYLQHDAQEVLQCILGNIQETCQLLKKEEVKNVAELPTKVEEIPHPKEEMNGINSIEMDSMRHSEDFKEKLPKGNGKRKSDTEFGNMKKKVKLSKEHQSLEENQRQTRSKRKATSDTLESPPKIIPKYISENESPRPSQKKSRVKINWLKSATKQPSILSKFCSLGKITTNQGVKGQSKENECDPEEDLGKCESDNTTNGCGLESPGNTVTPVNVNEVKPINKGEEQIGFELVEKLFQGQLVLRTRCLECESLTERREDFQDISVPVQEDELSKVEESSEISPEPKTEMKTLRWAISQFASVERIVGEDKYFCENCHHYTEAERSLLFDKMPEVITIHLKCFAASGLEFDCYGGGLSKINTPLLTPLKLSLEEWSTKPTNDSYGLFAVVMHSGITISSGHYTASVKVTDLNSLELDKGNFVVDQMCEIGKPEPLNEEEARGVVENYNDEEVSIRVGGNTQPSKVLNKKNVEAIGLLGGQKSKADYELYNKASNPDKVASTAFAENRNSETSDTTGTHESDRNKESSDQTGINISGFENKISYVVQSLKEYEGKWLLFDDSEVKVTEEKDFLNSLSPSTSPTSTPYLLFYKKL
Glucocorticoid receptor (Homo sapiens), sequence (P04150 whole entry, looked up, the tested form may be a part): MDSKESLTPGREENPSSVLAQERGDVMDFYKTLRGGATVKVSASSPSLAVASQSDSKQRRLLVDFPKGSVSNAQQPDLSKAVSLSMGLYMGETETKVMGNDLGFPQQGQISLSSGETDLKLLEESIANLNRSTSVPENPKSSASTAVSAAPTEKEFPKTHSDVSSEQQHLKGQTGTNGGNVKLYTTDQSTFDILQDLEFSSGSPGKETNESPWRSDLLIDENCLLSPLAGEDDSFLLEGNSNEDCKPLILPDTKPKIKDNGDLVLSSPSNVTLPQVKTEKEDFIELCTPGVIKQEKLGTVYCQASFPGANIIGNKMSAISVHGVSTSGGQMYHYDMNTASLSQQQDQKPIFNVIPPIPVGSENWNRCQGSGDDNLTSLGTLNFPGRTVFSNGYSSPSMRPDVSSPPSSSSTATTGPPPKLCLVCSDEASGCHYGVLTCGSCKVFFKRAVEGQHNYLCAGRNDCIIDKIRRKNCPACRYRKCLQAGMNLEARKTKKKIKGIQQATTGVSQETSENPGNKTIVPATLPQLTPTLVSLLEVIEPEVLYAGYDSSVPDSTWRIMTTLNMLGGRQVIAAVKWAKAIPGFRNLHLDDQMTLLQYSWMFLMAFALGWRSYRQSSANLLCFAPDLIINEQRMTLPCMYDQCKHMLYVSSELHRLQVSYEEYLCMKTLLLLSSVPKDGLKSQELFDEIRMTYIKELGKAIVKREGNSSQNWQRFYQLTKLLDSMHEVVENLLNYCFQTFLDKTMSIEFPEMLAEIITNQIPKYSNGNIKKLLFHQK
Lysosomal acid glucosylceramidase (Homo sapiens), sequence (P04062 whole entry, looked up): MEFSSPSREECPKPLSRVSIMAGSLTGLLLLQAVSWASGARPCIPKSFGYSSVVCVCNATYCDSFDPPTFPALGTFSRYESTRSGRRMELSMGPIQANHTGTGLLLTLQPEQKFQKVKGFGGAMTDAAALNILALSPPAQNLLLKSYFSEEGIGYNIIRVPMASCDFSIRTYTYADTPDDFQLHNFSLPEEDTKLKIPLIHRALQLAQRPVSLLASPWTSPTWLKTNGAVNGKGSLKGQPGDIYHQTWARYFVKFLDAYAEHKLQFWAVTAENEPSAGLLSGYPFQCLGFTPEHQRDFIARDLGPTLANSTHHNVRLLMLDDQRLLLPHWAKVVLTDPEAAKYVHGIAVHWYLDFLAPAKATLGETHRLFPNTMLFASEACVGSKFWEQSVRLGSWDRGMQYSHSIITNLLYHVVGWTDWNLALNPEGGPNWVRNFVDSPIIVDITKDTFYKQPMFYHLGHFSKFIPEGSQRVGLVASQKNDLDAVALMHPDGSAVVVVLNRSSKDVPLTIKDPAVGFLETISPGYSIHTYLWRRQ

For the compound `CN(C)c1ncnc2ccc(-c3ccccc3C(F)(F)F)cc12`, the Potency is above 11.4 µM in assay [1]; 0.631 µM (active) in assay [3]; above 46 µM in assay [6]; above 46 µM in assay [7]; 44.1 µM (active) in assay [15]. Further, the results for the activity change, negative = inhibition in assay [2] and in [4] were 0.8% and 20.6%, respectively. Moreover, the activity, negative = inhibition in assay [5] was -12.7%. The Potency entry in assay [8], in assay [9], in assay [10], in assay [11], in assay [13] and in assay [14] was “inactive” each time. Moreover, in [12], the outcome was inactive.

Turning to `O=c1c(-c2ccc(F)cc2)nc2cnc(Nc3ccccc3)nc2n1Cc1cccs1`, the Potency in [1] was above 11.4 µM; in assay [3], 2 µM (active); in assay [6], above 9.22 µM; in assay [7], above 46 µM. Also, the activity change, negative = inhibition in [2] is -11.9%. Besides, the Potency result in [8], in assay [16], in assay [17] and in assay [15] was “inactive” throughout. In addition, the result in assay [12] was inactive.

On to `COCCn1c(=O)c(-c2cccs2)nc2cnc(N3CCOCC3)nc21`, for which the Potency in assay [1] was above 11.4 µM; in assay [7], above 46 µM. For the same compound, the figures for the activity change, negative = inhibition in [2] and in [4] were -6.06% and 2.93%, respectively. In addition, the activity, negative = inhibition in assay [5] is -8.84%. Also, the Potency entry in [8], in assay [16], in [18], in assay [10], in assay [11] and in assay [17] was “inactive” each time. In assay [15], the Potency entry is “inactive”. Moreover, in assay [12], the result was inactive.

Turning to `CCCCCc1c2c(cc(O)c1C(=O)O)OC(=O)c1cc(C(=O)CCCC)c(OC)cc1O2`, the outcome in assay [12] was inactive. Also, the Potency in assay [17] is 42.6 µM (active). Besides, the Potency entry in assay [13] and in assay [14] was “inactive” throughout.

In the case of `CN(C)c1ncc2nc(-c3cccs3)c(=O)n(C3CC3)c2n1`, the Potency in assay [1] is above 11.4 µM; in assay [6] it was above 9.22 µM; in assay [7], above 46 µM; in [14], 19.9 µM (active). Moreover, the activity change, negative = inhibition in [2] is 6.37%; in [4], 19.8%. In [12], the result was inactive. Moreover, the Potency entry in assay [17] and in assay [15] was “inactive” throughout.

As to `COC(=O)N1CCC2(CC1)CCN(c1cccc(-c3ccccc3)c1)CC2`, the results for the Potency in assay [1] and in assay [7] were above 11.4 µM and above 46 µM, respectively. Further, in [2], the activity change, negative = inhibition was -18.3%. The Potency entry in assay [3], in assay [8], in [16], in assay [19], in assay [17] and in assay [13] was “inactive” throughout. Moreover, in assay [14], the Potency result was “inactive”. Besides, the activity, negative = inhibition in [5] is 13%. Also, the result in [12] was inactive.

With `COCCn1c(=O)c(-c2cc(F)cc(F)c2)nc2cnc(Nc3cccc(OC)c3)nc21`, the Potency in assay [1] was above 11.4 µM; in assay [3], 2.51 µM (active); in assay [6] it was above 9.22 µM; in assay [7], above 46 µM; in [19], 7.94 µM (active). Further, the values for the activity change, negative = inhibition in assay [2] and in assay [4] were -16% and -16.5%, respectively. Moreover, the activity, negative = inhibition in assay [5] was -3.85%. Also, the Potency entry in assay [8], in assay [16], in [9], in assay [17], in [13] and in assay [15] was “inactive” throughout. Moreover, in [12], the result was inactive.

As for `O=c1c(-c2cccs2)nc2cnc(Nc3ccccc3)nc2n1C[C@H]1CCCO1`, the Potency is 2.51 µM (active) in assay [3], above 9.22 µM in assay [6] and above 46 µM in [7]. In addition, the activity change, negative = inhibition in assay [4] was -16.9%. Also, the activity, negative = inhibition in [5] was 22.1%. Also, the Potency entry in assay [8], in assay [16], in assay [9], in assay [18], in [10] and in assay [11] was “inactive” throughout. Besides, the Potency entry in assay [17], in [13] and in [15] was “inactive” each time. For the same compound, the outcome in assay [12] was inactive.

(Values after PubChem BioAssay (NCATS).)
